Compound activity deposited in PubChem BioAssay by several laboratories.
Sampled rows, rich in hits. Any-hit rate of the full collection: about 11%.
WT yeast gro inh – growth inhibition of WT yeast, mitochondrial fusion screen. inhibition, % at 10 µM. 190,000 compounds, 2.1% hits. mitochondrial fusion phenotypic screen, WT strain. AID 1362; in the data active = inhibition above about 58%; tested in S. cerevisiae
Autophagy mod – alters autophagy in cells; MEF GFP-LC3 puncta imaging; test concentration mostly 10 µM; calls only at 10 µM (by protocol); 190,000 compounds, 0.98% hits; AID 463193;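 active = percentage of spot-positive cells more than 3 SD above its plate mean, without a fluorescence outlier flag or 80% toxicity; inconclusive = no clear call, values can overlap the other calls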
Lmaj promast – inhibitors of Leishmania major promastigote growth; Leishmania major promastigotes, resazurin fluorescence viability; inhibition, % at 10 µM; 200,000 compounds, 9% hits; in the data active = inhibition above about 50%;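 also: promastigotes grown with compound for 44 hours at 28 °C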
INS promoter inh – TRM-6 insulin promoter activity inhibition; AID 1273; TRM-6 cells (human fetal islet line), insulin promoter-eGFP reporter, imaging; reporter expression induced with tamoxifen; 130,000 compounds, 0.9% hits; inhibition, % at 2 µM;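 active = inhibition above the mean plus 3 SD, with well images judged a real hit on visual review, cut at about 60% in these data, passing the limit was not always enough; inconclusive = inhibition over the cutoff but images rejected on review; inactive = inhibition not above the cutoff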
Insulin prom up – MIN6 insulin promoter up-regulation; MIN6 insulin promoter-GFP reporter, high-content imaging; active compounds read high; z-score at 5 µM; 190,000 compounds, 0.3% hits; AID 1625;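 active = z-score above 3 at 5 µM with at least 500 cells counted in the well; inconclusive = wells under 500 cells, flagged as cytotoxic or low count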
Of the large screens only hits and unclear results are named; the others gave an inactive call.

CC1=CC=CN2C1=NC(=O)CC2(C)C(=O)N(CC(=O)NC1CCCC1)c1cc(C)cc(C)c1 (stereo not drawn)	none (no result: INS promoter inh)
Oc1ccc(C=Nc2cccc3ncccc23)c(O)c1	none
COc1ccc(O)c(/C=N/Nc2nc(Nc3ccccc3)nc(-n3nc(C)cc3C)n2)c1	Lmaj promast 101
CCCCC(CC)C(=O)Nc1ncc([N+](=O)[O-])s1 (stereo not drawn)	Lmaj promast 59.0
COc1ccc(C2CC(c3c(-c4ccccc4)c4cc(Cl)ccc4[nH]c3=O)=NN2C(=O)CCC(=O)O)cc1 (stereo not drawn)	none (no result: INS promoter inh, Insulin prom up)
CCCCc1ccc(NC(=S)N2CCCC(C)C2)cc1 (stereo not drawn)	WT yeast gro inh 75
Cc1ccc(-c2cc(C(=O)Nc3c(C)n(C)n(-c4ccccc4)c3=O)[nH]n2)c(O)c1C	none (no result: WT yeast gro inh, Autophagy mod, Lmaj promast, INS promoter inh)
CCNc1c2c(nc3ccccc13)CC(C)(C)CC2=O	Lmaj promast 58, INS promoter inh inconclusive
CCOc1cc(/C=C2/SC(=S)NC2=O)ccc1OC(=O)c1ccco1	WT yeast gro inh 79 (no result: INS promoter inh)
COc1cc(CC(NC(C)=O)C(=O)NC2CCN(c3nc(OC)nc(OC)n3)CC2)cc(OC)c1 (stereo not drawn)	none (no result: WT yeast gro inh, Autophagy mod, Lmaj promast, INS promoter inh)
Cc1c(Cl)cccc1NC(=O)CCC(=O)NNC(=O)c1ccccc1	none
O=C(c1cnn2c(C(F)F)cc(-c3ccccc3)nc12)N1CCCCC1c1cccnc1 (stereo not drawn)	none (no result: WT yeast gro inh, Autophagy mod, Lmaj promast, INS promoter inh)
Cc1cccc(Nc2ncnc(N)c2[N+](=O)[O-])n1	none (no result: INS promoter inh)
CCN(CC)CCN1C(=O)c2ccccc2NC1c1ccc(Br)cc1 (stereo not drawn)	Lmaj promast 97
CC(C)CNS(=O)(=O)c1ccc(CCC(=O)N2CCC(C(N)=O)CC2)cc1	none (no result: INS promoter inh)
COc1ccc(C(=O)NC(=S)Nc2cccc(S(=O)(=O)N3CCOCC3)c2)cc1	none (no result: INS promoter inh)
CO/N=C/c1c(-c2ccc(Cl)cc2)nc2cc(C)ccn12	Lmaj promast 61
CN1C(=O)/C(=C/c2cc(N=Nc3ccccc3)ccc2O)SC1=S	WT yeast gro inh 96 (no result: INS promoter inh)
CCC(c1nnnn1CS(=O)(=O)c1ccc(C)cc1)N1CCN(c2nc3ccccc3s2)CC1 (stereo not drawn)	Lmaj promast 98
Cc1ccc(-c2nc(N)sc2CC(=O)OCC(=O)NCCC(C)C)cc1	Lmaj promast 60
CCCCN(CC)Cc1ccc(CNC(=S)Nc2cccc(F)c2)o1	Lmaj promast 78 (no result: INS promoter inh)
COc1ccc(/C=C/S(=O)(=O)NCc2ccccc2)cc1OC	none
CN(C)CC1CCCCC1C1(O)c2ccccc2CSc2sccc21 (stereo not drawn)	Lmaj promast 99.6 (no result: Insulin prom up)
O=C(Nc1cccc(-c2cn3cccnc3n2)c1)c1ccc(Br)o1	Lmaj promast 100
CCOC(=O)CN1C(=O)CCSc2ccc(Cl)cc21	none (no result: INS promoter inh)
Cn1ccnc1C1CCCCN1Cc1nc(Cc2cccc(C(F)(F)F)c2)no1 (stereo not drawn)	Lmaj promast 66 (no result: INS promoter inh)
CCN(CC)CCN1C(=O)c2ccccc2NC1c1ccc(C)cc1 (stereo not drawn)	Lmaj promast 57
O=C(NC(Cc1c[nH]c2ccccc12)C(=O)N/N=C/c1ccc(Cl)cc1)c1cccs1 (stereo not drawn)	none
Cc1ccc(CNC(=O)CCC2CCCN(C(=O)CCC(F)(F)F)C2)o1 (stereo not drawn)	none
CC(C)(C)[C@H]1C=C(C(N)=O)O[C@@H](OCc2ccc(CO)cc2)C1	none (no result: INS promoter inh)
C(=C\c1ccccc1)/CSc1nnc(-c2ccncc2)n1Cc1ccco1	none (no result: INS promoter inh)
COc1ccc(C(=O)/C=C/C(=O)N(CC(=O)NC2CCCCC2)Cc2ccc(F)cc2)c(O)c1	Insulin prom up inconclusive (no result: INS promoter inh)
COc1cccc(C(C(=O)NC(C)(C)C)N(C(=O)CCC(=O)Nc2cc(C)on2)C(C)(C)C)c1OC (stereo not drawn)	none (no result: Insulin prom up)
NC(=O)c1ccsc1NC(=O)CSc1ccccc1F	none
CN1CCN(C(=O)c2ccccc2NC(=O)c2cccs2)CC1	none
Cc1c(CNC2CCCC2)c(C(=O)O)c(C)n1Cc1ccccc1	none (no result: Insulin prom up)
COc1ccc(-n2cc(CNCc3cccnc3)c(-c3cccc(F)c3)n2)cc1	none (no result: INS promoter inh)
CCCS(=O)(=O)c1c(S(=O)(=O)CCC)c2c(C)cccn2c1C(=O)OC	none
O=C1CCCc2oc3ccc(O)cc3c21	none
O=C(Nc1cccc(Cl)c1N1CCCC1)c1cc2ccccc2o1	none
O=C(CC1SC(=Nc2ccc(OC(F)F)cc2)N(CCC2=CCCCC2)C1=O)Nc1ccccc1F (stereo not drawn)	Lmaj promast 96, Insulin prom up inconclusive
COc1ccccc1NC(=O)/C=C1\NC(=O)CS1	Lmaj promast 88
O=C(Nc1ccccc1)C12CC3CC(C1)CC(n1cnc([N+](=O)[O-])n1)(C3)C2	Lmaj promast 72 (no result: INS promoter inh)
COc1ccc(C2=Nn3c([n+](C)c4ccccc43)SC2)cc1	Lmaj promast 100, Insulin prom up inconclusive (no result: INS promoter inh)
O=[N+]([O-])c1cccc(-c2ccc(/C=N/Nc3nc(N4CCCCC4)nc(N4CCCCC4)n3)o2)c1	Lmaj promast 90 (no result: INS promoter inh)
CCCCOc1ccc(C2C3CN(C(=O)OCC)CC=C3C(C#N)=C(N)C2(C#N)C#N)cc1OC (stereo not drawn)	WT yeast gro inh 62
C/C(CCc1ccccc1)=N\NC(=O)C(=O)Nc1cccc(Cl)c1	none (no result: INS promoter inh)
O=C(CN1CCN(C2CCCCC2)CC1)Nc1ccc(Br)cc1	Lmaj promast 88
CCOc1ccc2nc(SCC(=O)Nc3ccc4c(c3)OCCO4)[nH]c2c1	Lmaj promast 97 (no result: WT yeast gro inh)
COc1ccc(C2Nc3ccc4ccccc4c3-c3c2c(=O)oc2ccccc32)cc1 (stereo not drawn)	Lmaj promast 100 (no result: Insulin prom up)
CCN(c1ccccc1)S(=O)(=O)c1ccc(C(=O)NCC(c2cccs2)N(C)C)cc1 (stereo not drawn)	Lmaj promast 89.7
NNc1nc2c(F)cccc2s1	none (no result: INS promoter inh)
C#C[C@]1(O)CC[C@H]2[C@@H]3CCc4cc(OC5CCCC5)ccc4[C@H]3CC[C@@]21C	WT yeast gro inh 95.5 (no result: Autophagy mod, Lmaj promast, INS promoter inh)
N#CC1=C(N)Oc2c(ccc3cccnc23)C1c1ccccc1 (stereo not drawn)	none (no result: WT yeast gro inh, Autophagy mod, Lmaj promast, INS promoter inh)
Cc1ccc(NC(=O)COC(=O)CCc2ccc(S(=O)(=O)N3CCOCC3)cc2)cc1F	none (no result: INS promoter inh)
O=[N+]([O-])c1ccc(NC(=S)NCCc2ccc(Cl)cc2)cc1	WT yeast gro inh 83, Lmaj promast 91
C=CCNC(=S)Nc1ccc(N(C)C)cc1	none (no result: WT yeast gro inh, Autophagy mod, Lmaj promast, INS promoter inh)
O=C(NC1CCN(C(=O)N2c3ccccc3Sc3ccccc32)CC1)c1ccccc1Cl	Lmaj promast 95 (no result: INS promoter inh)
Cc1nc2ccccc2c2oc(C(=O)N3CCN(C4CCCCC4)CC3)cc12	none (no result: Insulin prom up)
CCC(C)C(=O)Nc1ccc(OC)cc1[N+](=O)[O-] (stereo not drawn)	Lmaj promast 53
CCOc1ccc(N2C(=O)CC(N3CCN(C4CCc5ccccc5C4)CC3)C2=O)cc1 (stereo not drawn)	none
O=C(Cn1[nH]c(=O)c2ccccc2c1=O)NC1CCN(Cc2ccccc2)CC1	Lmaj promast 69
CCNc1nc(NCC)nc(SCCOC(=O)Nc2ccccc2)n1	Lmaj promast 77
COc1ccc(OC)c(S(=O)(=O)Nc2cccc(F)c2)c1	Lmaj promast 97
CCc1ccc(-c2cc(C(=O)NCc3ccccn3)c3ccccc3n2)cc1	Lmaj promast 97
Cn1c(CSCc2ccccc2Cl)n[nH]c1=S	none (no result: INS promoter inh)
Nc1c(S(=O)(=O)c2ccccc2)nnn1-c1ccccc1	none
CCNc1nc(NC(C)C)nc(Oc2ccc(OCCOc3ccc(C)cc3)nn2)n1	none
N#Cc1cccc(N=Cc2c(O)ccc3ccccc23)c1	none
O=C(Cc1cccs1)N1CCN(S(=O)(=O)c2ccc(Br)cc2)CC1	none
CCCCCCCC(=O)NC(Nc1ccc(S(N)(=O)=O)cc1)C(Cl)(Cl)Cl (stereo not drawn)	none
